Laboratory results reported in PubChem BioAssay AID1159580 (chemical genetic matrix, 2015).
Hit rate of the full screen: of about 5,500 compounds, about 2,000 (36%) were called active. Roughly 18% stayed inconclusive and do not appear here. Rule as the data show it: active = normalized growth mostly below about 0.91 (no sharp cut-off); inconclusive = no clear call, values can overlap the other calls; inactive = mostly above about 0.92. Some of the results follow.

Test: chemical genetic growth profiling, strain panel (AID 1159580);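 also: tested at 20 µM; growth read once vehicle control cultures reached saturation at 30 °C; 1 = growth at the plate median or of vehicle wells; lower values mean less growth of the strain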
Conditions: S. cerevisiae deletion strains, growth OD

Measured: normalized growth

O=C1c2ccc(O)c(O)c2C(=O)c2c(O)ccc(O)c21
active: locus YAL021C, strain ccr4, hits give low values 0.241 | locus YAL026C, strain drs2, hits give low values 0.376 | locus YAL030W, strain snc1, hits give low values 0.69 | locus YBL061C, strain skt5, hits give low values 0.548 | locus YBR009C, strain hhf1, hits give low values 0.667 | locus YBR023C, strain chs3, hits give low values 0.479 | locus YBR171W, strain sec66, hits give low values 0.753 | locus YBR231C, strain swc5, hits give low values 0.479 | locus YBR279W, strain paf1, hits give low values 0.838 | locus YCL011C, strain gbp2, hits give low values 0.67 | locus YCL016C, strain dcc1, hits give low values 0.695 | locus YCL069W, strain vba3, hits give low values 0.751 | locus YCR088W, strain abp1, hits give low values 0.781 | locus YDL005C, strain med2, hits give low values 0.879 | locus YDL040C, strain nat1, hits give low values 0.795 | locus YDR001C, strain nth1, hits give low values 0.787 | locus YDR069C, strain doa4, hits give low values 0.399 | locus YDR137W, strain rgp1, hits give low values 0.255 | locus YDR159W, strain sac3, hits give low values 0.789 | locus YDR297W, strain sur2, hits give low values 0.697 | locus YDR334W, strain swr1, hits give low values 0.424 | locus YDR335W, strain msn5, hits give low values 0.737 | locus YDR392W, strain spt3, hits give low values 0.567 | locus YEL003W, strain gim4, hits give low values 0.675 | locus YEL037C, strain rad23, hits give low values 0.734 | locus YEL061C, strain CIN8 (second series), hits give low values 0.814 | locus YER015W, strain faa2, hits give low values 0.493 | locus YER016W, strain bim1, hits give low values 0.705 | locus YER111C, strain swi4, hits give low values 0.708 | locus YER155C, strain BEM2 (second series), hits give low values 0.696 | locus YFR010W, strain ubp6, hits give low values 0.539 | locus YGL167C, strain pmr1, hits give low values 0.814 | locus YGL173C, strain kem1, hits give low values 0.286 | locus YGL227W, strain vid30, hits give low values 0.83 | locus YGL240W, strain doc1, hits give low values 0.667 | locus YGL253W, strain hxk2, hits give low values 0.638 | locus YHR027C, strain rpn1, hits give low values 0.401 | locus YHR142W, strain chs7, hits give low values 0.451 | locus YJL092W, strain hpr5, hits give low values 0.774 | locus YJL095W, strain BCK1 (second series), hits give low values 0.236 | locus YJL115W, strain asf1, hits give low values 0.816 | locus YJL129C, strain trk1, hits give low values 0.52 | locus YJL154C, strain vps35, hits give low values 0.782 | locus YJL164C, strain tpk1, hits give low values 0.545 | locus YJL166W, strain qcr8, hits give low values 0.596 | locus YKL160W, strain elf1, hits give low values 0.869 | locus YKR026C, strain gcn3, hits give low values 0.81 | locus YKR091W, strain srl3, hits give low values 0.757 | locus YLL001W, strain dnm1, hits give low values 0.722 | locus YLL026W, hits give low values 0.758 | locus YLL041C, strain sdh2, hits give low values 0.765 | locus YLR027C, strain aat2, hits give low values 0.751 | locus YLR221C, strain rsa3, hits give low values 0.668 | locus YLR258W, strain gsy2, hits give low values 0.685 | locus YLR262C, strain YPT6 (second series), hits give low values 0.185 | locus YLR320W, strain mms22, hits give low values 0.515 | locus YLR342W, strain FKS1, hits give low values 0.532 | locus YLR357W, strain rsc2, hits give low values 0.563 | locus YLR370C, strain arc18, hits give low values 0.577 | locus YLR384C, strain iki3, hits give low values 0.731 | locus YML120C, strain ndi1, hits give low values 0.768 | locus YMR058W, strain fet3, hits give low values 0.459 | locus YMR125W, strain sto1, hits give low values 0.803 | locus YMR129W, hits give low values 0.756 | locus YMR205C, strain PFK2, hits give low values 0.522 | locus YMR231W, strain pep5, hits give low values 0.641 | locus YNL071W, strain lat1, hits give low values 0.748 | locus YNL209W, strain ssb2, hits give low values 0.29 | locus YNL248C, strain rpa49, hits give low values 0.66 | locus YNL322C, strain KRE1 (second series), hits give low values 0.812 | locus YNR049C, strain mso1, hits give low values 0.785 | locus YOR001W, strain rrp6, hits give low values 0.683 | locus YOR070C, strain gyp1, hits give low values 0.71 | locus YOR080W, strain dia2, hits give low values 0.759 | locus YOR083W, strain WHI5, hits give low values 0.57 | locus YOR106W, strain vam3, hits give low values 0.307 | locus YOR265W, strain rbl2, hits give low values 0.683 | locus YOR270C, strain vph1, hits give low values 0.387 | locus YOR290C, strain snf2, hits give low values 0.578 | locus YPL051W, strain arl3, hits give low values 0.416 | locus YPL078C, strain atp4, hits give low values 0.76 | locus YPL106C, strain sse1, hits give low values 0.536 | locus YPL240C, strain hsp82, hits give low values 0.74
inactive: locus YBR021W, strain FUR4, hits give low values 1.01 | locus YBR229C, strain ROT2, hits give low values 1.01 | locus YCL029C, strain bik1, hits give low values 1 | locus YDL035C, strain GPR1, hits give low values 1.03 | locus YDL074C, strain BRE1, hits give low values 1 | locus YDL101C, strain DUN1, hits give low values 1.01 | locus YDL185W, strain tfp1, hits give low values 1.01 | locus YDL192W, strain arf1, hits give low values 0.99 | locus YDR101C, strain arx1, hits give low values 1.01 | locus YDR162C, strain NBP2, hits give low values 1.03 | locus YDR195W, strain ref2 0.873 | locus YDR318W, strain mcm21, hits give low values 0.992 | locus YDR388W, hits give low values 0.997 | locus YDR502C, strain sam2, hits give low values 0.991 | locus YEL061C, strain CIN8, hits give low values 1 | locus YER110C, hits give low values 0.991 | locus YER155C, strain BEM2, hits give low values 1 | locus YER167W, strain BCK2, hits give low values 1.02 | locus YGL078C, strain dbp3, hits give low values 0.982 | locus YGL086W, strain mad1, hits give low values 0.989 | locus YGL248W, strain PDE1, hits give low values 1 | locus YGR078C, strain PAC10, hits give low values 1.01 | locus YGR135W, strain pre9, hits give low values 0.991 | locus YGR252W, strain gcn5, hits give low values 0.977 | locus YHR013C, strain ard1, hits give low values 0.953 | locus YHR030C, strain SLT2, hits give low values 1.01 | locus YHR079C, strain IRE1 (second series), hits give low values 0.991 | locus YHR094C, strain hxt1, hits give low values 0.995 | locus YHR129C, strain ARP1, hits give low values 1.01 | locus YHR200W, strain rpn10, hits give low values 0.998 | locus YIL066C, strain RNR3, hits give low values 1.03 | locus YIL073C, strain SPO22, hits give low values 1.01 | locus YIL125W, strain kgd1, hits give low values 0.992 | locus YIR030C, strain dcg1, hits give low values 0.988 | locus YJL095W, strain BCK1, hits give low values 0.998 | locus YJL134W, strain LCB3, hits give low values 1.01 | locus YJL168C, strain set2, hits give low values 0.988 | locus YJL187C, strain SWE1 (second series), hits give low values 1.01 | locus YJR043C, strain POL32, hits give low values 1.03 | locus YKL009W, strain mrt4, hits give low values 0.978 | locus YKL068W, hits give low values 0.992 | locus YKL085W, strain MDH1 (second series), hits give low values 0.99 | locus YKL085W, strain MDH1, hits give low values 0.99 | locus YKL190W, strain CNB1, hits give low values 1.01 | locus YKR001C, strain vps1, hits give low values 0.985 | locus YLR039C, strain RIC1, hits give low values 1.03 | locus YLR058C, strain SHM2, hits give low values 1.01 | locus YLR102C, strain apc9, hits give low values 0.991 | locus YLR262C, strain YPT6, hits give low values 1.09 | locus YLR268W, strain sec22, hits give low values 1.01 | locus YLR330W, strain CHS5, hits give low values 1.01 | locus YLR342W, strain FKS1 (second series), hits give low values 1.02 | locus YLR371W, strain rom2, hits give low values 0.986 | locus YLR418C, strain cdc73, hits give low values 0.978 | locus YML016C, strain PPZ1, hits give low values 1.01 | locus YML032C, strain rad52, hits give low values 1.01 | locus YML124C, strain tub3, hits give low values 0.988 | locus YMR078C, strain ctf18, hits give low values 0.996 | locus YMR223W, strain ubp8, hits give low values 0.998 | locus YMR307W, strain GAS1, hits give low values 1.07 | locus YNL067W, strain RPL9B, hits give low values 0.997 | locus YNL128W, strain TEP1, hits give low values 1.01 | locus YNL153C, strain GIM3, hits give low values 0.998 | locus YNL233W, strain BNI4, hits give low values 1.01 | locus YNL250W, strain rad50, hits give low values 0.998 | locus YNL271C, strain bni1, hits give low values 0.994 | locus YNL298W, strain CLA4, hits give low values 0.994 | locus YNL307C, strain MCK1, hits give low values 0.994 | locus YNR052C, strain pop2, hits give low values 0.993 | locus YOL012C, strain htz1 0.902 | locus YOL147C, strain pex11, hits give low values 0.998 | locus YOR061W, strain CKA2, hits give low values 1.02 | locus YOR069W, strain VPS5, hits give low values 1.01 | locus YOR136W, strain idh2, hits give low values 1.02 | locus YOR144C, strain elg1, hits give low values 0.991 | locus YOR184W, strain ser1, hits give low values 0.995 | locus YOR316C, strain cot1, hits give low values 0.996 | locus YPL241C, strain CIN2, hits give low values 1.01 | locus YPR119W, strain clb2, hits give low values 0.989 | locus YPR141C, strain kar3, hits give low values 0.991 | locus YPR163C, strain tif3, hits give low values 1.01 | locus YPR167C, strain met16, hits give low values 0.989 | strain wtn01, hits give low values 1.01
